About 8,600 (12%) of roughly 69,000 compounds showed an effect of 50% or more. The sample as a whole holds a higher share of strong results than the screen did.
What follows are compounds tested on Plasmodium berghei (assay: Screen against P. berghei liver stage (PbLuc), transformed with Luciferase, at 10uM). Details: tested at 10 uM.
Format: functional, HepG2

SMILES | INHIBITION [%]
CC1CCN(c2ccc3c(-c4ncc(C(=O)O)s4)noc3c2)CC1 | 23.1
O=C1CCC2(CCN(CC[C@@H](O)c3ccccc3)CC2)CN1CC1CC1 | -51.7
COCCN1CCN(c2ccc(CN(C)C)cn2)CC1 | -14.3
COCC(=O)Nc1ccc2c(c1)CN(C(=O)c1ccco1)CC2 | -45.3
CC1(Cc2ccc(Cl)cc2)Cc2cc(CCC(=O)O)ccc2O1 (configuration not stated) | -29.4
COC(=O)c1ccc(S(=O)(=O)N2CCC(Oc3cccnn3)CC2)cc1 | 26.6
COc1cccc(S(=O)(=O)NC(=O)CCC2CCCO2)c1 (configuration not stated) | -9.76
COc1ccc(CN2C[C@@H]3COC[C@H](N4CCN(C)CC4)[C@@H]3C2)cc1 | 40.4
CC(=O)Nc1nc(C(=O)NC(C)c2ccc(F)c(F)c2)cs1 (configuration not stated) | -31.8
Cc1cc(-c2cnn(CCNC(=O)c3cc[nH]n3)c2C2CC2)on1 | 18.9
Cn1cnc2c1CCN(Cc1csc(C3CCCC3)n1)C2 | -19.9
COc1cc(C2Nc3cc(Cl)ccc3C3=NCCN32)cc(OC)c1OC (configuration not stated) | 38.8
CCNC(=O)N1CCC(OC)c2ccccc2N(CC(=O)NC)C(=O)C1 (configuration not stated) | 35.1
CCOC(=O)CSc1nnc(C(N)CC(C)C)o1 (configuration not stated) | -28.4
CC(=O)N[C@@H]1CN(C(=O)CC2CC2)C[C@H]1O | 49.9
O=C(CCc1ccccc1)NCC(O)c1c(F)cccc1F (configuration not stated) | 45.7
Cc1cnn(Cc2cccc(OCC(N)=O)c2)c1 | 40.7
CCS(=O)(=O)N1CCc2nc(C3CCN(C(=O)C4CC4)C3)nc(O)c2C1 (configuration not stated) | 30.4
CSCC(=O)N1C[C@@H](C)[C@](O)(C(C)C)C1 | 5.23
O=c1ccncn1Cc1csc(C2CC2)n1 | 57.5
Cc1cn[nH]c1C1COCCN1C(=O)c1cc(F)ccc1F (configuration not stated) | 22.8
C1CCC(c2nn3c(C4CCCO4)nnc3s2)C1 (configuration not stated) | 1.24
CN(C)C(=O)CN1C[C@H]2CCN(c3ncccn3)CC[C@H]2S1(=O)=O | -85.3

SMILES | INHIBITION [%]
CN(C)Cc1cc(C2CCCCN2S(=O)(=O)Cc2ccccc2)nn1C (configuration not stated) | 8.12
Cc1ccc(OCC(=O)Nc2cc(C(=O)O)cc(S(C)(=O)=O)c2)cc1C | 45.6
CCOc1ccc(CN2CCc3nc4ccsc4c(=O)n3CC2)cc1 | 28
COCCCn1ccc(NS(=O)(=O)c2cc(C)c(F)cc2F)n1 | -15.3
c1cnnc(-c2noc(CCN3CCCO3)n2)c1 | -8.51
CN(Cc1ccccc1)CC(C)(C)NC(=O)c1cnccn1 | 64.5
COC(=O)c1cccc(C(=O)N2CCN(c3ccc(Cl)cc3)CC2)n1 | -18.3
CC(C)c1nccn1-c1cccc(C2CCCN(C3CCCC3)C2)n1 (configuration not stated) | 35.3
O=S(=O)(NCCn1cc(C2CCCNC2)nn1)c1ccc(Cl)cc1 (configuration not stated) | 35.4
CN(C)S(=O)(=O)N1C[C@@H]2CN(Cc3ccoc3)CCO[C@@H]2C1 | 23.6
c1cncc(-c2nnc(C3(c4ccc5c(c4)OCO5)CCOCC3)o2)c1 | 72.2
CCc1noc(CN2CCN(C(=O)OC(C)(C)C)C(C)C2)n1 (configuration not stated) | 20.4
COCCC(Cc1cccc(Br)c1)C(N)=O (configuration not stated) | 25.3
COc1ccc(COCC(O)CN2CCC(c3ccn[nH]3)CC2)cc1 (configuration not stated) | 44.1
Cc1nc(N2CCCCC2)ncc1-c1cc(O)nc(N2CCCCC2)n1 | 25.1
N#Cc1cccc(OCC(=O)N(Cc2ccncc2)C2CC2)c1 | 59.1
CC(C)CN1C(=O)C2(CCN(Cc3ccc(F)cc3)C2)c2ccccc21 (configuration not stated) | 38.2
N#Cc1ccc(NCC(O)c2ccco2)c(C(F)(F)F)c1 (configuration not stated) | 25.7
c1ccc2oc(CCCN3CCOC(Cn4cncn4)C3)nc2c1 (configuration not stated) | 47.1
NC(=O)CNC(=O)c1ccc(CNCc2ccc(Cl)cc2Cl)cc1 | 48.9
CN1CC(C(=O)NCc2cccnc2-n2cccn2)CC1=O (configuration not stated) | -37.7
CN1CCN(C(=O)CCn2c(C(F)(F)F)cc3cccnc32)CC1 | -15.3
CCc1cnc2c(c1Nc1ccc(C)c(F)c1)c(=O)n(C)c(=O)n2C | 53.1

SMILES | INHIBITION [%]
COCC(=O)N1CCC2(CC1)CN(c1ccccn1)CCO2 | 62.5
Cn1cc(-c2csc(N3CCCCCC3)n2)cn1 | 79.8
CCN1c2ccc(-c3cncn3CC(=O)NC(C)(C)C)cc2CC1C (configuration not stated) | 59.3
Cc1cnn(CC2CN(Cc3cccnc3)CCO2)c1 (configuration not stated) | -7.81
COCC1Cn2nnc(-c3cnn(C)c3)c2CN1Cc1ccsc1 (configuration not stated) | 33.4
Cc1nnc(N2CCOC(CN(C)C)C2)c(C#N)c1C (configuration not stated) | 49.25
Cc1ccccc1C1(CNC(=O)c2ccc(S(C)(=O)=O)cc2)CC1 | 30.3
Cc1ccc(C(=O)N2CCCC(N(C)C(=O)OC(C)(C)C)C2)o1 (configuration not stated) | 37.8
CN1CC2(CCN(S(=O)(=O)C3CC3)CC2)c2ccccc21 | 58.5
CCCNC(=O)c1cc2c(s1)CCN2c1ncccn1 | 4.98
O=C(c1ccnnc1)N1CCN2C[C@H](OCc3cccnc3)C[C@H]2C1 | 26.4
c1ccc(NCc2ccsc2)c(Cn2cncn2)c1 | 3.41
CCn1cc(CN2CCN(C(=O)c3cc(Br)cs3)CC2)c(C)n1 | 38.3
CCCN1CCC(Nc2cc(-c3ccccc3)ccc2OC)CC1 | 78.9
CN1CCN(c2ccc(NC(=O)c3cccs3)c(C(F)(F)F)c2)CC1 | -29
Cc1cc(NC(=O)CN2CCc3cncnc3C2)on1 | 43.3
COc1cccc(OCCc2nc3c(cc2C(N)=O)CCC3)c1 | 54.8
COc1ccc2nnc(CCCC(=O)Nc3nc4c(s3)CCC4)n2n1 | 38.4
CC(=O)N1CCCN(C(C)c2ccc(Br)cc2)CC1 (configuration not stated) | -19.2
Cc1cnc(NCc2ccncc2)nc1-c1cnn(C)c1 | 2.15
CC(C)C(C)NC(=O)c1ncn2c1CN(C)S(=O)(=O)c1ccccc1-2 (configuration not stated) | 8.03
CCOCCSc1nnc(Cc2ccccc2F)o1 | -19
CCc1ccc(NC(=O)CCN2CC(n3nc(C)cc3C)C2)cc1 | 52.6

SMILES | INHIBITION [%]
Cn1cnnc1C1CCN(C(=O)CCOc2ccc(Cl)cc2)CC1 | 11.9
CC1c2ncc(Cn3cccn3)n2CCN1S(=O)(=O)C1CC1 (configuration not stated) | 30.3
CCc1noc(CN(C)C(=O)c2ccnc(OC3CCC3)c2)n1 | 55.4
CCn1ncc2c1C(COCC1CC1)N(Cc1nccs1)CC2 (configuration not stated) | 13.7
CN(C)CCn1nc(C2CCN(S(=O)(=O)N(C)C)C2)c2cccnc21 (configuration not stated) | 6.33
CC(c1nc(C2CC2)no1)N1CCc2c(ncn2C2CC2)C1 (configuration not stated) | 17
CC1CCCCN1C(=O)c1nc2c(n1C(C)C)CCN(C)C2 (configuration not stated) | 58.5
NC(=O)NC(CC(=O)N1CCc2sccc2C1)c1cccc(Br)c1 (configuration not stated) | 14.9
Cn1cnc2c1CCN(CCCS(=O)(=O)c1ccccc1)C2 | -1.14
Cc1nn(C)c(Cl)c1C1CCCN1C(=O)c1ccnc(N(C)C)c1 (configuration not stated) | -65.3
COCCN1CCC(NCc2c(F)cccc2F)C1 (configuration not stated) | 25.4
Cc1n[nH]c(C)c1C1CCCN1C(=O)NC(C)(C)C (configuration not stated) | 31.1
Cc1nc(C(=O)N2CCN(S(C)(=O)=O)CC2)c(-c2cccc(F)c2)s1 | 17.7
CC(C)c1nc(C2CCCN(C(=O)CCn3ccnc3)C2)no1 (configuration not stated) | 56.1
CN1CCC(Cc2noc(-c3cccc(Oc4ncccn4)c3)n2)CC1 | -0.529
Cc1cc(-n2nc(C)nc2-c2cn(CCN)nn2)ccn1 | 41.5
Cc1cc(C)n(CC2CN(CC(=O)N3CCC3)CCO2)n1 (configuration not stated) | 8.64
Cn1cc(CCNC(=O)N2CCCC(c3nncn3C)C2)cn1 (configuration not stated) | -18
O=C(C1CCOCC1)N1C[C@H]2CC(OCc3ccccc3)C[C@H]2C1 (some centres not stated) | -25.3
O=C(Nc1nc(-c2ccccc2)ns1)N1CCC(CO)CC1 | -95.1
O=C(Nc1cccc(C2SCCS2)c1)C1CCCN1c1nccs1 (configuration not stated) | 50.7
Cc1occc1C(=O)NCC(=O)NCCCOc1ccc(F)cc1 | 54.5
CN(C)c1nc(N)nc(CN2CCC(c3nc4ccccc4o3)CC2)n1 | 45.4

SMILES | INHIBITION [%]
Cc1nc(C(=O)N2CCCC2c2cncc(CN3CCCC3)n2)co1 (configuration not stated) | -33.6
Cc1ccc(CN2CC[C@H]3[C@H]2CCN3S(C)(=O)=O)s1 | 58.7
CC(=O)Nc1nc(-c2ccc(F)cc2)c[nH]1 | 63.6
N#Cc1cccnc1OC1CCN(S(=O)(=O)c2ccc(Br)cc2)CC1 | 50.4
COc1ccc(NC(=O)C2CC2)cc1OCc1cccnc1 | 34.1
C[C@H](O)CNc1cc(-c2cn[nH]c2)ncn1 | 24.8
Cc1noc(C)c1-c1n[nH]c2c1CN(S(=O)(=O)c1cccnc1)CC2 | 23.3
Cn1c(N2CCOCC2)nc2cc(C(=O)N3CCC(O)(CO)C3)ccc21 (configuration not stated) | 44.7
Cc1nc(-c2ccco2)ccc1C(=O)NCC(=O)N1CCCCC1 | -5.65
Cc1ccc(CN2CC[C@H]3[C@H](CO[C@H]3CN(C)C)C2)o1 | 13.1
O=C1OCCN1c1cccc(CNS(=O)(=O)Cc2ccc(F)cc2)c1 | 18.9
Cc1cccc(CN2CCc3ncnc(N4CCN(C)CC4)c3CC2)n1 | -110
O=C(CCc1ccsc1)Nc1ccnn1C1CCS(=O)(=O)C1 (configuration not stated) | 54.3
Cc1noc(C)c1CN(C)C(=O)CCOc1ccc(Cl)cc1 | 2.65
CN(C)c1ccc(CCCNC(=O)NCC(O)c2cccs2)cc1 (configuration not stated) | 60.4
Cc1cc(NC(=O)CN2CCc3cnc(C(C)C)nc3C2)on1 | -0.113
Cc1cc(N(C)CC2COc3ccccc3O2)nc(N)n1 (configuration not stated) | 80.1
Cc1ccc(C(=O)N2C[C@@H](N3CCN(C)CC3)[C@H]3OCCC[C@H]32)cn1 | 10.4
Cc1noc(C(C)C)c1C(=O)NCCN1CCOCC1 | -31.8
O=C(Cc1ccc2c(c1)OCO2)N1CCCN(c2ccccc2)CC1 | 11.8

Reference: ChEMBL document CHEMBL4513216, “Probing the Open Global Health Chemical Diversity Library for Multistage-Active Starting Points for Next-Generation Antimalarials” (ACS Infect Dis, 2020)
